Reference: PubChem BioAssay AID1159580 (chemical genetic matrix, 2015)
Among all 5,500 compounds or so, about 2,000 (36%) were called active. Not shown: some 18% with an inconclusive outcome. Cut-off read from the data, not from the text of the source: active = normalized growth mostly below about 0.91 (no sharp cut-off); inconclusive = no clear call, values can overlap the other calls; inactive = mostly above about 0.92. This is one part of the list.

Experiment: chemical genetic growth profiling, strain panel (AID 1159580);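 note: tested at 20 µM; growth read once vehicle control cultures reached saturation at 30 °C; 1 = growth at the plate median or of vehicle wells; lower values mean less growth of the strain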
Details: S. cerevisiae deletion strains, growth OD
[1] = locus YDL101C, strain DUN1, hits give low values
[2] = locus YHR030C, strain SLT2, hits give low values

Measured: normalized growth

Cc1ccc(/C=C2\CCc3ccccc3C2=O)o1
active: locus YAL013W, strain DEP1, hits give low values 0.451 | locus YBR229C, strain ROT2, hits give low values 0.43 | [1] 0.472 | locus YDL134C, strain PPH21, hits give low values 0.381 | locus YDR150W, strain NUM1, hits give low values 0.563 | locus YEL061C, strain CIN8, hits give low values 0.531 | locus YGR078C, strain PAC10, hits give low values 0.794 | [2] 0.126 | locus YHR087W, strain rtc3, hits give low values 0.528 | locus YJR043C, strain POL32, hits give low values 0.421 | locus YJR075W, strain HOC1, hits give low values 0.676 | locus YLR039C, strain RIC1, hits give low values 0.275 | locus YLR058C, strain SHM2 (second series), hits give low values 0.934 | locus YLR085C, strain ARP6, hits give low values 0.208 | locus YLR262C, strain YPT6, hits give low values 0.354 | locus YML094W, strain GIM5, hits give low values 0.347 | locus YMR219W, strain ESC1, hits give low values 0.765 | locus YMR263W, strain SAP30, hits give low values 0.464 | locus YNL153C, strain GIM3, hits give low values 0.459 | locus YNL298W, strain CLA4 (second series), hits give low values 0.315 | locus YNL322C, strain KRE1, hits give low values 0.755 | locus YNR030W, strain Alg12, hits give low values 0.205 | locus YPL055C, strain LGE1, hits give low values 0.263 | locus YPL241C, strain CIN2, hits give low values 0.224 | locus YPR135W, strain CTF4, hits give low values 0.264

O=C1/C(=C/c2ccccn2)CCc2ccccc21
active: locus YLR113W, strain HOG1, hits give low values 0.742
inactive: locus YAR019C, strain CDC15, hits give low values 0.923 | locus YBL105C, strain PKC1, hits give low values 0.944 | locus YBR135W, strain CKS1, hits give low values 0.95 | locus YBR136W, strain MEC1, hits give low values 0.929 | locus YBR160W, strain CDC28, hits give low values 0.957 | locus YDL017W, strain CDC7, hits give low values 0.954 | locus YDL028C, strain MPS1, hits give low values 0.94 | [1] 0.948 | locus YDL108W, strain KIN28, hits give low values 0.936 | locus YDL132W, strain cdc53, hits give low values 0.936 | locus YDL214C, strain PRR2, hits give low values 0.927 | locus YDR052C, strain DBF4, hits give low values 0.96 | locus YDR054C, strain cdc34, hits give low values 0.937 | locus YDR226W, strain ADK1, hits give low values 0.948 | locus YDR477W, strain SNF1, hits give low values 0.897 | locus YER123W, strain YCK3, hits give low values 0.814 | locus YER133W, strain GLC7, hits give low values 0.897 | locus YFL009W, strain cdc4, hits give low values 0.929 | locus YFL029C, strain CAK1, hits give low values 0.912 | locus YFR003C, strain YPI1, hits give low values 0.954 | locus YFR019W, strain FAB1, hits give low values 0.951 | locus YFR028C, strain CDC14, hits give low values 0.935 | locus YGR040W, strain KSS1, hits give low values 0.837 | locus YGR052W, strain FMP48, hits give low values 0.919 | locus YGR092W, strain DBF2, hits give low values 0.813 | [2] 0.88 | locus YHR079C, strain IRE1, hits give low values 0.869 | locus YHR082C, strain KSP1, hits give low values 0.921 | locus YHR205W, strain SCH9, hits give low values 0.878 | locus YIL147C, strain SLN1, hits give low values 0.939 | locus YJL095W, strain BCK1, hits give low values 0.863 | locus YJL128C, strain PBS2, hits give low values 0.937 | locus YJL157C, strain FAR1, hits give low values 0.939 | locus YJR016C, strain ILV3, hits give low values 0.94 | locus YJR066W, strain TOR1 (second series), hits give low values 0.633 | locus YJR066W, strain TOR1, hits give low values 0.855 | locus YKL048C, strain ELM1, hits give low values 0.952 | locus YKL067W, strain YNK1, hits give low values 0.928 | locus YKL101W, strain HSL1, hits give low values 0.922 | locus YKL193C, strain SDS22, hits give low values 0.937 | locus YKL203C, strain TOR2, hits give low values 0.912 | locus YLR133W, strain CKI1, hits give low values 0.935 | locus YLR403W, strain SFP1, hits give low values 0.869 | locus YML070W, strain DAK1, hits give low values 0.896 | locus YMR001C, strain CDC5, hits give low values 0.944 | locus YMR205C, strain PFK2 (second series), hits give low values 0.948 | locus YMR277W, strain FCP1, hits give low values 0.939 | locus YNL006W, strain LST8, hits give low values 0.967 | locus YNL020C, strain ARK1, hits give low values 0.948 | locus YNL161W, strain CBK1, hits give low values 0.941 | locus YNL183C, strain NPR1, hits give low values 0.84 | locus YNL207W, strain RIO2, hits give low values 0.943 | locus YNL222W, strain SSU72, hits give low values 0.942 | locus YNL307C, strain MCK1 (second series), hits give low values 0.913 | locus YOL078W, strain AVO1, hits give low values 0.935 | locus YOL136C, strain PFK27, hits give low values 0.919 | locus YOR061W, strain CKA2, hits give low values 0.934 | locus YOR119C, strain RIO1, hits give low values 0.91 | locus YOR231W, strain MKK1, hits give low values 0.875 | locus YOR329C, strain SCD5, hits give low values 0.948 | locus YPL031C, strain PHO85, hits give low values 0.874 | locus YPL153C, strain RAD53, hits give low values 0.883 | locus YPL204W, strain HRR25, hits give low values 0.862 | locus YPL209C, strain IPL1, hits give low values 0.944 | locus YPL256C, strain CLN2, hits give low values 0.861 | locus YPR025C, strain CCL1, hits give low values 0.945 | locus YPR106W, strain ISR1, hits give low values 0.96 | locus YPR111W, strain DBF20, hits give low values 0.955 | strain NNK1, hits give low values 0.967 | strain TSCII, hits give low values 0.93
